Source: ChEMBL document CHEMBL4513135, “CO-ADD screening of IQOG CSIS (Spain) compounds”
Results with a measured potency or affinity are listed apart.

Tested on: Cryptococcus neoformans
Details: Concentration 32 ug.mL-1; ASSAY_TEST Inhibition of Fungal Growth; detection method Resazurin; Absorption (OD600-OD570); plate type 384well; NBS; CORNING #3640

Compound | Inhibition [%]
Cn1ccnc1C1c2ccc3ccccc3c2Oc2nc3c(c(N)c21)CCCCC3 (stereo not given) | -67.84
CCOC(=O)C1=C(C)Nc2nc3c(c(N)c2C1c1cccc(OC)c1)CCCC3 (stereo not given) | -90.12
COc1cc(CCC(N)=O)ccc1O | -2.02
Cc1ccc(C(O)SNNc2ncnc3c2c(C)nn3-c2ccccc2)cc1 (stereo not given) | -5.03
N#Cc1c(N)nc(N2CCOCC2)c(C#N)c1-c1ccccc1 | -3.16
O=c1oc2cc(O)ccc2cc1-c1ccccc1 | -4.62
COc1ccc2cc(C3C4=C(CC(C)(C)CC4=O)Oc4nc5c(c(N)c43)CCCCC5)c(Cl)nc2c1 (stereo not given) | -4.18
N#Cc1c(N)nc(NCCCC2CCN(Cc3ccccc3)CC2)c(C#N)c1-c1ccccc1 | -34.35
CC1Cc2c(Cl)nc3nc4c(c(N)c3c2NC1=O)CCCC4 (stereo not given) | -81.78
Cc1nc2c(cc1C#N)c(N)nn2C | -10.85
CC(C)(C)OC(=O)N[C@H]1CC[C@H](O)CC1 | -36.58
COc1nc2nc3c(c(N)c2cc1C#N)CN(Cc1ccccc1)CC3 | -69.67
Cl.NNN1CCc2ccccc21 | -9.55
C=C1CN(C)c2ncc(C#N)c(=N)n21 | -57.29
COc1ccc(/C=C2/N=C(c3ccccc3)OC2=O)cc1OC | -8.84
O=C1OC(c2ccccc2)=NC1=Cc1ccc([N+](=O)[O-])cc1 | -3.36
Cc1ccc(C2c3c(Cl)nnnc3Oc3ccc4ccccc4c32)cc1 (stereo not given) | -3.15
N#CC1=C(N)Oc2ccc3ccccc3c2C1c1ccccc1 (stereo not given) | -36.46
CSC1=NC2(CC2c2ccccc2)C(=O)N1C (stereo not given) | -5.95
Cc1cnc(NC(=O)OC(C)(C)C)c(Br)c1 | -60.78

Compound | Inhibition [%]
N#CC1(Br)C(=NBr)Oc2c(ccc3ccccc23)C1c1ccc([N+](=O)[O-])cc1 (stereo not given) | -87.41
C#CCN(C)c1nc(Sc2ccccc2)c(C#N)c(-c2ccccc2)c1C#N | -1.7
Nc1c2c(nc3c1C(c1ccccc1)c1ccc4ccccc4c1O3)CCCC2 (stereo not given) | 5.07
Cc1ccccc1-c1c(C=N)c(N)nc2c1S(=O)(=O)OC2(C)C | -3.14
COc1ccc2c(c1)cc(C(=O)Nc1ccccc1)n2C | -38.47
C#CCN(C)Cc1cc2cc(OCCCC3CCN(Cc4ccc(OC)c5ncccc45)CC3)ccc2n1C | -73.89
O=C(NNC(Cc1ccccc1)Cc1ccccc1)c1cc2ccccc2[nH]1 | -1.71
Cn1ccnc1C1c2c(nc3c(c2N)CCC3)Oc2ccc3ccccc3c21 (stereo not given) | -36.13
N#Cc1cc(C#N)c(NCCO)nc1N | -17.78
C/C(=N\NC(=O)c1cc2ccccc2n1Cc1ccccc1)C1CC1 | -0.08
N#Cc1ccc(Br)cc1N | -4.02
CC(=O)C(=Cc1ccccc1)C(=O)O[C@H]1C[C@H](C)CC[C@H]1C(C)C | -6.7
O=C(Cc1ccccc1)N/N=C/c1c[nH]c2ccccc12 | -2.34
C=C1CN(Cc2ccccc2)c2c(C#N)c(-c3ccccc3)c(C#N)c(=N)n21 | -53.83
CCC(CC)NNC(=O)c1cc2ccccc2n1C | -1.5
CC(=O)Nc1nc(Cl)c(C#N)c(-c2ccccc2)c1C#N | -41.58
CCOC(=O)C1=C(C)OC(N)=C(C#N)C1c1ccco1 (stereo not given) | -29.39
COc1cccc(C2C(C#N)=C(N)Oc3[nH]nc(C)c32)c1 (stereo not given) | -0.28
COc1ccc(C2c3c(nc4c(c3N)CCCC4)Oc3ccc4ccccc4c32)c(OC)c1 (stereo not given) | 16.32
OCc1cc2ccccc2[nH]1 | -4.31
